FMDV inh: foot and mouth disease virus antiviral activity | FMDV antiviral cell-based qHTS | Potency, µM (series often up to 57.9 µM), most hits filed as inhibitors | 1.2% of 410,000 active | AID 1159524; calls by dose curve; tested in HEK293T cells; further: read-out not given here; nearly all actives have a fitted effect of over 45% in size
HCMV inh: blocks human cytomegalovirus replication; HFF cells, HCMV-luciferase reporter, 72 h; hits give low values; activity change, negative = inhibition, % at 57.5 µM; 4.5% of 410,000 active; in the data active means activity change below about -60%; inconclusive means no clear call, values can overlap the other calls; inactive means above about -39%
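HFF cells seeded 16 h at 37C, treated with compounds, infected with luciferase-reporter HCMV at MOI 1 PFU/cell; luciferase read at 72 h post infection, normalized to buffer-only and Salinomycin controls.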
HCV inhibitor: inhibitors of hepatitis C virus infection | 3.4% of 340,000 active | Huh7.5.1 HCVcc-Cre infection, luciferase reporter, 44 h | Potency, µM (highest dose often 41.8 µM), most hits filed as inhibitors | AID 651820; active means well fitted inhibition curve with a large enough effect; inconclusive means small, poorly fitted or top-dose-only effect, or another doubt; inactive means no such curve, though single readings can be large or run the other way
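Luciferase read-out (15 sec integration) after a 15 min room-temperature substrate step quantifies HCVcc-Cre infection. Cells, 1,000 per well, had compound added 4 h post-plating, then virus at ~0.5 moi, and were cultured 44 h.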
Lassa entry inh: inhibitors of Lassa virus binding or cell entry; Potency, µM (highest dose often 37.9 µM), usual class: inhibitors; Lassa virus pseudotype entry inhibition, cell reporter; 1.2% of 300,000 active; calls by dose curve; tested in HEK293 cells; further: nearly all actives have a fitted effect of over 50% in size
Marburg entry inh: inhibitors of Marburg virus binding or cell entry; Potency, µM (top dose mostly 37.8 µM), actives largely listed as inhibitors; 1.8% of 300,000 active; Marburg virus pseudotyped entry inhibition, cell reporter; calls by dose curve; tested in HEK293 cells
Hits are given with their value; – = inactive; ? = inconclusive; · = no result shown; + = active, no number. Sampled rows, rich in hits. Any-hit rate of the full collection: about 7.9%.

SMILES | FMDV inh | HCMV inh | HCV inhibitor | Lassa entry inh | Marburg entry inh
O=C(Nc1ccccc1)C1CCCN(C(=O)c2ccc(Cl)cc2)C1 (centres undefined) | ? | -65 | – | ? | ?
CCCCN1CC(c2nc3ccccc3n2CCCCOc2ccc(C)c(C)c2)CC1=O (centres undefined) | ? | – | · | – | –
Clc1ccc(CSc2nnc(-c3ccc4c(c3)OCO4)o2)cc1 | – | – | – | – | ?
CC(C)C(NC(=O)c1ccoc1)c1nnc2n1CCN(C(=O)/C=C/c1ccc(F)cc1)CC2 (centres undefined) | – | · | · | · | ·
COc1ccc(CNC(=O)C2CCN(C(=O)c3csc(Nc4ccc(C)cc4)n3)CC2)cc1 | 25µM | – | 11µM | · | ?
COc1ccc(-c2nnc(SCC(=O)NCc3ccccc3)nc2-c2ccc(OC)c(OC)c2)cc1OC | – | -78.2 | · | ? | ·
COc1ccc(CNC(=O)Cc2c(C)c3c(cc(C)c4c(C)coc43)oc2=O)cc1 | – | – | · | ? | –
Cn1cc([N+](=O)[O-])c(C(=O)Nc2ccc(Br)cn2)n1 | – | -65 | 11µM | – | –
O=C1CCCCC1Sc1nnc(-c2ccc3c(c2)OCO3)o1 (centres undefined) | 4µM | ? | – | ? | 5.6µM
O=C(NCCCN1CCN(c2cccc(Cl)c2)CC1)c1sc2ncccc2c1-n1cccc1 | ? | – | · | – | ·
COc1ccc(-c2nn(-c3ccccc3)cc2C(=O)NC(=S)N2CCOCC2)cc1OC | – | -96 | – | · | ·
Cc1cc(NC(=O)CSc2ncc(C(=O)Nc3ccc(C)c(C)c3)c(=O)n2C)no1 | – | – | · | – | ·
CSc1nc(N)nc2c1ncn2CC(=O)N1CCN(Cc2c(C)cc(C)cc2C)CC1 | ? | – | 1.4µM | · | ·
CCc1cccc(C)c1NC(=O)CSc1nc2ccccc2nc1N1CCOCC1 | ? | – | · | ? | ?
COc1ccccc1CNC(=O)c1ccc2nc3[nH]c4ccccc4c3nc2c1 | – | -86 | ? | ? | ?
CC(C)(CNC(=O)c1ccc([N+](=O)[O-])c(Cl)c1)CNC(=O)c1ccc([N+](=O)[O-])c(Cl)c1 | ? | -97 | ? | ? | ?
C[C@@]12CC[C@H]3[C@@H](CCC4=C(O)C(=O)CC[C@]43C)[C@H]1CCC2=O | · | · | · | · | –
CCc1ccc(Sc2cc(C(=O)NCCCN3CCC(C)CC3)c3ccccc3n2)cc1 | – | -77.1 | · | ? | ·
COc1ccc2[nH]c3nc(SCC(=O)NNC(=O)c4ccc(OC)c(OC)c4)nnc3c2c1 | 7.08µM | – | – | – | –
Cc1ccccc1Cn1c(C)c(CNCc2ccccc2)c(C(=O)O)c1C | – | – | · | – | –
Cc1cc2c(cc1S(=O)(=O)Nc1cccc(C#N)c1)OCC(=O)N2 | – | ? | · | – | ·
COc1ccc(CNC(=O)C2CCN(C(=O)c3ccc(-c4ccccc4)cc3)CC2)cc1 | ? | – | – | 2.5µM | ?
Cn1nc(-c2ccccc2F)c2cc(C(=O)NCc3cccc(Cl)c3)sc21 | – | – | · | ? | ?
CC1CCc2cc(F)ccc2N1C(=O)CSc1nnc2c(n1)[nH]c1ccccc12 (centres undefined) | ? | -75.6 | ? | ? | ?
O=S1(=O)N(Cc2ccccc2)CCCN1Cc1ccc(F)cc1Cl | – | + | · | – | ·
SMILES | FMDV inh | HCMV inh | HCV inhibitor | Lassa entry inh | Marburg entry inh
CCc1ccc(Sc2cc(C(=O)NCc3cccc(OC)c3)c3ccccc3n2)cc1 | – | ? | · | ? | ·
COc1cc2cc(CN(Cc3cccs3)C(=S)Nc3ccc(C)cc3)c(=O)[nH]c2cc1OC | – | -69 | – | 4.6µM | ?
O=C(NC1CCN(Cc2ccccc2)CC1)c1cn(-c2ccccc2)nc1-c1cccnc1 | – | – | – | – | 11µM
CCOC(=O)c1cn(-c2ccccc2)nc1-c1ccncc1 | – | – | 10µM | – | –
Cc1nc2ccccc2n1CC(=O)NC(C)C1CC2CCC1C2 (centres undefined) | ? | -64.8 | ? | – | ?
COc1cccc(NC(=O)CNC(=O)Cn2c(C)cc3ccccc3c2=O)c1 | – | – | · | – | ?
Cc1cccc2nc(-c3ccccn3)c(Nc3ccccc3)n12 | ? | -82 | · | 11µM | ?
O=C(Nc1cccnc1)c1c(F)cccc1F | – | -104 | – | – | –
CC(C)(C)c1ccc(C(=O)NC(Cc2c[nH]c3ccccc23)C(=O)OCC(=O)c2ccccc2)cc1 (centres undefined) | – | – | · | ? | ·
COc1cccc(CNC(=O)CSc2nnc3c(n2)[nH]c2ccccc23)c1 | ? | – | 10µM | · | ?
COc1ccc(CCNC(=O)Cn2c(=O)c3sccc3n(CC(=O)Nc3cccc(C(F)(F)F)c3)c2=O)cc1OC | – | – | · | – | ?
COc1ccccc1CNC(=O)c1ccc2[nH]c(C)c(C)c2c1 | – | – | · | ? | ·
COc1ccc(CNC(=O)C2CCN(C(=O)c3cccc(Cl)c3)CC2)cc1 | – | – | – | – | –
CCc1ccc(Nc2cc(C(=O)NCCCN3CCOCC3)c3ccccc3n2)cc1 | – | ? | ? | · | ·
CC(C)c1ccc(C(=O)Nc2cccnc2)cc1 | – | – | – | ? | 4µM
CC(OC(=O)c1cn(-c2ccccc2)nc1-c1cccnc1)C(N)=O (centres undefined) | – | – | – | – | –
COc1cc(NC(=O)c2cc(-c3cccnc3)nc3ccc(Br)cc23)cc(OC)c1 | ? | – | ? | 11µM | ?
O=C(Nc1cccnc1)c1ccc(F)cc1 | – | – | – | – | –
CCCCOc1ccc(N(CC(=O)NC(C)(C)CC)C(=O)CCC(=O)Nc2ccccn2)cc1 | – | – | – | ? | 8.91µM
O=C(Cn1c(=O)nc(-c2ccccc2)c2cc(Cl)ccc21)NCCc1ccc(Cl)cc1 | ? | – | · | – | –
Cc1ccc(Nc2c(-c3ccc(C)o3)nc3cccc(C)n23)cc1 | – | – | · | – | ?
COc1ccc(C(=O)COC(=O)C(Cc2c[nH]c3ccccc23)NC(=O)c2ccc(C(C)(C)C)cc2)cc1 (centres undefined) | – | – | · | 1.3µM | ·
O=C1c2ccc(O)c(O)c2C(=O)c2c(O)ccc(O)c21 | 22µM | · | · | · | ·
O=C(Nc1ccc(NC(=O)c2ccco2)nc1)c1cccnc1 | – | – | – | ? | ?
Cc1oc(-c2ccccc2F)nc1CS(=O)(=O)CC(=O)N1CCN(c2cccc(C(F)(F)F)c2)CC1 | 35.5µM | – | · | – | ?
CCc1ccccc1N1CC(c2nc3ccccc3n2Cc2cccc(C)c2)CC1=O (centres undefined) | – | – | · | – | –
COc1cc(-c2cnc3ccccc3c2)cc2c1OCCN(S(=O)(=O)C[C@]13CC[C@H](CC1=O)C3(C)C)C2 | – | · | · | · | ·
COc1ccc(C2c3cc(OC)c(OC)cc3CC(=O)N2c2ccc(C)c(F)c2)cc1 (centres undefined) | – | – | · | ? | –
COc1ccccc1NC(=O)CSc1nnc2c(n1)[nH]c1ccccc12 | ? | – | · | 11.2µM | –
Cc1nn(-c2ccccc2)c(N)c1N=Nc1cccc(S(=O)(=O)N2CCOCC2)c1 | – | -68 | 22µM | ? | ?

High-throughput results deposited in PubChem by National Center for Advancing Translational Sciences (NCATS).
